ChEMBL document CHEMBL3988442, “University of Dundee, Small-Polar-MMV Screening Library” (2021)
For some assays here: Potency and affinity values are given separately.

How the values were obtained:
Parameters in all cases: scale not given: direction of the effect not stated beside the values
[1] = target: Protein translocase subunit SecA (Escherichia coli (strain K12)) (UniProt P10408); assay: Assay to Identify E. coli SecA ATPase Inhibitors; type: functional; details: 30 µM
[2] = target: T1, Ubiquitin-activating enzyme e1, putative (Leishmania donovani (strain BPK282A1)) (UniProt E9BSI1); assay: Leishmania donovani Ubiquitin Activating Enzyme (LdE1); type: functional; details: 30 µM
T1 sequence (whole entry): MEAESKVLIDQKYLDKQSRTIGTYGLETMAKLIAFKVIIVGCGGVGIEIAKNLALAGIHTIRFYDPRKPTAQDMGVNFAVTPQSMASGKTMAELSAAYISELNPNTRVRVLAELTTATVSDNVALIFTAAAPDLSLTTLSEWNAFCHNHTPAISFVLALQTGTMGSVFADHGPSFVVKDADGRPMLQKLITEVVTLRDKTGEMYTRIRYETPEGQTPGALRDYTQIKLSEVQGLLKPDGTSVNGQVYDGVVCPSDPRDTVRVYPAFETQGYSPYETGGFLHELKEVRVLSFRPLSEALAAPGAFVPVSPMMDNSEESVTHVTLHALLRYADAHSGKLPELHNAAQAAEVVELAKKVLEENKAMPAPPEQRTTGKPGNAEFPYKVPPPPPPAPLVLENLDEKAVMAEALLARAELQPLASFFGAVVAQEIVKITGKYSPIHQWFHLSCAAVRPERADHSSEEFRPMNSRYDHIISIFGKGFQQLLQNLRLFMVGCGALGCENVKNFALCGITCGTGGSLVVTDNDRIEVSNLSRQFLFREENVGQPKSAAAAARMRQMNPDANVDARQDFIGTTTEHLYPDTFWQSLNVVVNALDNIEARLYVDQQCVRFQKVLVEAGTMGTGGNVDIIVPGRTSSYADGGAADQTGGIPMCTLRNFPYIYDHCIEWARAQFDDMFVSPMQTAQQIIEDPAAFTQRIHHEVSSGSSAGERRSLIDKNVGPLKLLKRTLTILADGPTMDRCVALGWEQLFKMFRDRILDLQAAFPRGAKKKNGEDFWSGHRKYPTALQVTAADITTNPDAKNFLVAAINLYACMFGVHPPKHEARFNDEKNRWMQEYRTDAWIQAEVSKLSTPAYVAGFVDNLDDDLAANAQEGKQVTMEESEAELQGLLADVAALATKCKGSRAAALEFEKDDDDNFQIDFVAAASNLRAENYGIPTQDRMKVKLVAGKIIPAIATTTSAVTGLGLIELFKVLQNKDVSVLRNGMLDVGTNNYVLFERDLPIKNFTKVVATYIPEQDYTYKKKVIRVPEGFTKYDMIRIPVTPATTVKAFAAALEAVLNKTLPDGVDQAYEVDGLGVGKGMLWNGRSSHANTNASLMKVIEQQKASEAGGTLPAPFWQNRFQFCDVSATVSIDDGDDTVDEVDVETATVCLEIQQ

[3] = target: Sialic acid-binding Ig-like lectin 9 (Homo sapiens) (UniProt Q9Y336); assay: Hs-Siglec9 ALPHAscreen SOP 20170721; details: 10 µM
Sequence of Sialic acid-binding Ig-like lectin 9 (Homo sapiens) (Q9Y336 whole entry): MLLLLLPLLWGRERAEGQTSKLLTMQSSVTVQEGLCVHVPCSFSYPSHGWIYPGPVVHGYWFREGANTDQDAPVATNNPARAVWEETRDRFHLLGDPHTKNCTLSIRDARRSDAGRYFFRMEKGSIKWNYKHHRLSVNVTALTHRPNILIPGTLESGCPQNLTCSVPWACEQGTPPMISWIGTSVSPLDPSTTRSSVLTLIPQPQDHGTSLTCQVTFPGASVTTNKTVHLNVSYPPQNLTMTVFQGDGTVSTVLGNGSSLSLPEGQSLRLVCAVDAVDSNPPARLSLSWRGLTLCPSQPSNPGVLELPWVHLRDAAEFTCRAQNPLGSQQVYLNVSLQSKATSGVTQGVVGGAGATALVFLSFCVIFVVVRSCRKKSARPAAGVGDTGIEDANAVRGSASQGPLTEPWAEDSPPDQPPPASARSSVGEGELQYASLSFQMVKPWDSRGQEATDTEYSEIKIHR

Trypanosoma cruzi = assay: Trypanosoma cruzi phosphomannomutase and mannose-1-phosphate guanylyltransferase assay; type: functional; details: 10 µM
[4] = target: T2, Arginase-2, mitochondrial (Homo sapiens) (UniProt P78540); assay: in vitro enzyme assay to detect the production of urea directly proportional to the activity of Arginase II; type: functional; details: 33.3 µM; note: in the data most compounds retested in dose-response had high values
T2 sequence (whole entry): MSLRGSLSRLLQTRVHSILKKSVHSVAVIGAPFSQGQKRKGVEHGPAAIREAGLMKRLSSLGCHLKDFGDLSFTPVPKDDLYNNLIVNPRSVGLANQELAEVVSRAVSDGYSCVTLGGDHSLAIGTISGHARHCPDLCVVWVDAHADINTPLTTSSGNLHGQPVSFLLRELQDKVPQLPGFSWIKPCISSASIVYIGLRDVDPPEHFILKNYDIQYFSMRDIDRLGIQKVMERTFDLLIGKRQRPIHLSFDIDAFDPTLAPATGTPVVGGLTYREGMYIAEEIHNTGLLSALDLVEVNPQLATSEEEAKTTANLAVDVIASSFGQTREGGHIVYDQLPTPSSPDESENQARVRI

[5] = target: T3, Proteasome subunit beta (Trypanosoma cruzi) (UniProt O96673); assay: Trypanosoma cruzi proteasome chymotrypsin-like activity (TcProtChymo) assay.; note: in the data most compounds retested in dose-response had high values; type: functional; details: 9.37 µM
T3 sequence (whole entry): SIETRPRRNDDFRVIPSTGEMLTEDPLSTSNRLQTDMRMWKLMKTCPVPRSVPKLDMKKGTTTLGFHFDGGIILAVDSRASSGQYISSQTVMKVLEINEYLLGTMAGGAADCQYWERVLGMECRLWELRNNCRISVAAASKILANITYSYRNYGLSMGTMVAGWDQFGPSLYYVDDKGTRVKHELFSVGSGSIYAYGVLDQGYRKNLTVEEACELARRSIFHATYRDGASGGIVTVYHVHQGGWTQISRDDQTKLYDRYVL

Homo sapiens = species: Homo sapiens; assay: To identify inhibition of the IFN signalling (Jak-Stat) pathway via expression of an eGFP reporter gene under the control of an IFN-stimulated response element (ISRE) containing MxA promoter.; type: functional; details: 30 µM
[6] = target: T4, Tyrosyl-tRNA synthetase, putative (Trypanosoma cruzi (strain CL Brener)) (UniProt Q4DSP6); assay: Trypanosoma cruzi tyrosyl tRNA synthetase (TcYRS) _High Tyrosine SOP; type: functional; details: 30 µM; note: in the data most compounds retested in dose-response had high values
T4 sequence (whole entry): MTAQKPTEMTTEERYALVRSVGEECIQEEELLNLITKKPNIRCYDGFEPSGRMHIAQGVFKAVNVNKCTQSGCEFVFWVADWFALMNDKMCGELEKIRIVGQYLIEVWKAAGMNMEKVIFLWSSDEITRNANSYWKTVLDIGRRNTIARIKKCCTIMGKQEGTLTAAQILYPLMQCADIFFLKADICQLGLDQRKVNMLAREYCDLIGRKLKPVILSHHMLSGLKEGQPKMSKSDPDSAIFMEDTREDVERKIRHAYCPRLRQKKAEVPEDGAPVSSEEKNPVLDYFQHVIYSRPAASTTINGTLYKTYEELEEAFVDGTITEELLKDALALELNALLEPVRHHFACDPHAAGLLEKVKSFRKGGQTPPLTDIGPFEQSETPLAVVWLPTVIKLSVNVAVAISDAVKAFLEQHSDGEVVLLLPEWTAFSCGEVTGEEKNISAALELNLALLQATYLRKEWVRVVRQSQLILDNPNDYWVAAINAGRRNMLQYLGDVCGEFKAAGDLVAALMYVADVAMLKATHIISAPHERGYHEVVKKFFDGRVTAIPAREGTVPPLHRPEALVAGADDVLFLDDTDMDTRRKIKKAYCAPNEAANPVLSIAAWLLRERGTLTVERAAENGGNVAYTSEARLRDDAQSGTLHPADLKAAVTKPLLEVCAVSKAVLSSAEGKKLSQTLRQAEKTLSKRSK

[7] = target: T4, Tyrosyl-tRNA synthetase, putative (Trypanosoma cruzi (strain CL Brener)); assay: Trypanosoma cruzi tyrosyl tRNA synthetase (TcYRS) SOP; type: functional; details: 30 µM
[8] = target: Chromo domain-containing protein 1 (Saccharomyces cerevisiae (strain ATCC 204508 / S288c) (Baker's yeast)) (UniProt P32657); assay: ScCHD-1 Enzyme Inhibition Assay; type: functional; details: 30 µM; note: in the data most compounds retested in dose-response had high values
Sequence of Chromo domain-containing protein 1 (Saccharomyces cerevisiae (strain ATCC 204508 / S288c) (Baker's yeast)) (P32657 whole entry, the tested form may be a part): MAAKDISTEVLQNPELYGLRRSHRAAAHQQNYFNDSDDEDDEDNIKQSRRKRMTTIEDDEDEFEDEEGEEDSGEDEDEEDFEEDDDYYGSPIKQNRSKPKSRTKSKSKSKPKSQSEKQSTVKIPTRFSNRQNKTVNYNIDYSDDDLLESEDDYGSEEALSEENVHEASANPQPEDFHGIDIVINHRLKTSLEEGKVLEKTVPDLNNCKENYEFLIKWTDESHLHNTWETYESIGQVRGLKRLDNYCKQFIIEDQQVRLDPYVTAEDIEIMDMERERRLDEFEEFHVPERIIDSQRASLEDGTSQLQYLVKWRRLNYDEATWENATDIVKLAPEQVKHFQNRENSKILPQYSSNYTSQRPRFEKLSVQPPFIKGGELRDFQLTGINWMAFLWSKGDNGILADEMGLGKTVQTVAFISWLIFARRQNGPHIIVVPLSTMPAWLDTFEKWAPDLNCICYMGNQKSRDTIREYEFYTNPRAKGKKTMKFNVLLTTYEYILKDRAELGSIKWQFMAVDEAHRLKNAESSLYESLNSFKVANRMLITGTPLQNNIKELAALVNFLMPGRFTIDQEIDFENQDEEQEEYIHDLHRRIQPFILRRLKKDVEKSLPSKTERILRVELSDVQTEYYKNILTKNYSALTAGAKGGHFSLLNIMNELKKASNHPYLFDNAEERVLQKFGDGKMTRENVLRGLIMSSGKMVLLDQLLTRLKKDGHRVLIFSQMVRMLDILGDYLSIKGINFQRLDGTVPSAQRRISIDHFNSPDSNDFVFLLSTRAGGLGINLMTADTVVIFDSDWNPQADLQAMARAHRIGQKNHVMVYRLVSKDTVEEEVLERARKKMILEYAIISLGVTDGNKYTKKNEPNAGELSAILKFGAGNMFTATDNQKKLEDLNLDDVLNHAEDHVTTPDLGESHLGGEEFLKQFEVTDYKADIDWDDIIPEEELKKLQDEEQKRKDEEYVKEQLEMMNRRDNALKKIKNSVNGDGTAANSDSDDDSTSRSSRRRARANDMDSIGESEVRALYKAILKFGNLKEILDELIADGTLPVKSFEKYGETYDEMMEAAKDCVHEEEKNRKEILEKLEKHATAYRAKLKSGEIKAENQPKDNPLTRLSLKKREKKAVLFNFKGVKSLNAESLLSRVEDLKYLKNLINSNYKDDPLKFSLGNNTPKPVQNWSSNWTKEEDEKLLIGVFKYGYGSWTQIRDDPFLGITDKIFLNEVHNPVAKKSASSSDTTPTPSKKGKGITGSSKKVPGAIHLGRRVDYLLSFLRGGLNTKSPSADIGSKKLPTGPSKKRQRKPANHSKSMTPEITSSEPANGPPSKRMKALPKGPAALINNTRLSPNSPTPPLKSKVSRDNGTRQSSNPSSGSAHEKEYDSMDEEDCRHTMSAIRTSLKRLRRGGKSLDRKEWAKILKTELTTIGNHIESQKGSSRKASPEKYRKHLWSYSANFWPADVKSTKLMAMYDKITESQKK

Sequence of Protein translocase subunit SecA (Escherichia coli (strain K12)) (P10408 whole entry): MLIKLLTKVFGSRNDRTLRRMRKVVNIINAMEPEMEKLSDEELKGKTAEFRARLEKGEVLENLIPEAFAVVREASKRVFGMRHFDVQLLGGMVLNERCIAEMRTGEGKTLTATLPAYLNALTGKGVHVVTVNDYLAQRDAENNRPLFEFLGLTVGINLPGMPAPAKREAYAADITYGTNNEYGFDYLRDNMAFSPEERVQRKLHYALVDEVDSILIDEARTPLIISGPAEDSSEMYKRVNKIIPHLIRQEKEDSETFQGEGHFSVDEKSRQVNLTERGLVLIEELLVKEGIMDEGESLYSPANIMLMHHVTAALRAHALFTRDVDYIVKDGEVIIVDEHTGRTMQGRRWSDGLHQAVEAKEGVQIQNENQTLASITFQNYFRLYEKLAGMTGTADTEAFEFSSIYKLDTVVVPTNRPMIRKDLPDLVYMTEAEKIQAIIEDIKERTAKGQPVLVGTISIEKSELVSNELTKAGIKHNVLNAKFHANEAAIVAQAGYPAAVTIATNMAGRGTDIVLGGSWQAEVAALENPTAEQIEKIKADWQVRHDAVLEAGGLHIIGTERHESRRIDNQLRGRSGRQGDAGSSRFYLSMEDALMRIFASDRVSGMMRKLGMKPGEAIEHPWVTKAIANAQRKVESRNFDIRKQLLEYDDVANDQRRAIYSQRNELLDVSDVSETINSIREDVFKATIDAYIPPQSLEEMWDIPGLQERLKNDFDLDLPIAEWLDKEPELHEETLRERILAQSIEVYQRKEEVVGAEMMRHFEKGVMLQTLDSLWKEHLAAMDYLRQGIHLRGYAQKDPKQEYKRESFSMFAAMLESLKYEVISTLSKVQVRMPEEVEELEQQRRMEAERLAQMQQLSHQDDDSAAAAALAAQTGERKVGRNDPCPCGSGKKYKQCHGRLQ

| Compound | Percent Effect [1] [%] | Percent Effect [2] [%] | Percent Effect [3] [%] | Percent Effect (Trypanosoma cruzi) [%] | Percent Effect [4] [%] | Percent Effect [5] [%] | Percent Effect (Homo sapiens) [%] | Percent Effect [6] [%] | Percent Effect [7] [%] | Percent Effect [8] [%] |
| --- | --- | --- | --- | --- | --- | --- | --- | --- | --- | --- |
| CCN(CC)C(=O)C(c1ccccc1)N1CCn2c(C)nnc2C1 (stereo not given) | -4.22 | 17.9 | 9.65 | 7.61 | 0.82 | 8.45 | 10.3 | 7.18 | 22.9 | -4.71 |
| CCc1nc(C)c(C(=O)NCCN2CCC(C)CC2)s1 | -2.31 | -2.6 | 7.15 | -4.1 | -2.25 | -6.84 | 9.62 | 0.98 | 11.8 | -2.04 |
| Cc1ncc(S(C)(=O)=O)c(C2CCCNC2)n1 (stereo not given) | -0.171 | 2.7 | 5.3 | -2.81 | 1.75 | 8.39 | 18.1 | 6.92 | 12.2 | 111 |
| Cn1cc(C(=O)N2CCC(Cc3nccs3)CC2)cn1 | 0.12 | 6.67 | -7.82 | -4.54 | -1.33 | 6.73 | 15 | 4.23 | 0 | -28.5 |
| Cc1ncc(-c2ccnc(N3CCCCC3)n2)c(=O)[nH]1 | -0.483 | 8 | 1.07 | -8.84 | -0.887 | 9.07 | 21.2 | 0.526 | 5.13 | -11.6 |
| Cc1[nH]c2ccccc2c1-c1ccnc(NC[C@H](O)CO)n1 | -3.38 | 5.33 | -5 | -8.23 | -5.32 | 8.23 | 23.4 | -1.58 | -7.69 | -13.5 |
| COc1ccc(CN2C[C@@H]3COC[C@]3(CN(C)C)C2)cc1 | -12.1 | -1.3 | -2.55 | 1.07 | -1.22 | 8.56 | -15 | 4.74 | 7.69 | -0.368 |
| CN(C)CC(=O)N1C[C@H]2CCC[C@@]2(COc2ccccn2)C1 | -8.78 | 1.3 | 1.97 | -2.82 | -4.86 | 11.9 | 7.53 | -0.526 | 5.13 | -0.114 |
| CN(Cc1nnc(C2CC2)o1)C1CCN(CCCc2cnn(C)c2)C1 (stereo not given) | -0.864 | 10.7 | -3.87 | -2.61 | -2.22 | 22.1 | 18.5 | 11.1 | 15.4 | -5.79 |
| OC(COCc1ccccc1F)CN1CCc2c(ncn2C2CC2)C1 (stereo not given) | -3.46 | -5.33 | 7.5 | -4.02 | 2.66 | 8.06 | 10.4 | 2.63 | 0 | -6.26 |
| Cc1nc(CN(C)C2CCN(CCCOc3ccccc3)C2)no1 (stereo not given) | 0.729 | 23.4 | -1.5 | 2.42 | -5.94 | 20.9 | 8.47 | 8.82 | 21.2 | -11.3 |
